Activity calls are given as the source filed them. Rule for the calls: active = hit-call score of the fitted dose curve at least 0.9, where 1 is the maximum; inactive = score below 0.9.
Tests used:
[1] = read-out: Interleukin-6 (IL6), IL6 (gene 3569); assay: BSK_CASM3C_IL6: BioMAP Diversity Plus: CASM3C Assay for Interleukin-6 (IL6) Biomarker Activity for (AID 2283040); settings: primary human coronary artery smooth muscle cells; actives raise or lower the signal
[2] = read-out: Tissue plasminogen activator (tPA), PLAT (gene 5327); assay: BSK_BE3C_tPA: BioMAP Diversity Plus: BE3C Assay for Tissue plasminogen activator (tPA) Biomarker Activity (AID 2283041); settings: primary human bronchial epithelial cells; actives raise or lower the signal
In short: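 ELISA read-out of tPA on human primary bronchial epithelial cells, 24 h post-dosing; bidirectional fit vs DMSO negative control/baseline.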

[3] = read-out: Interleukin-8 (IL8), CXCL8 (gene 3576); assay: BSK_CASM3C_IL8: BioMAP Diversity Plus: CASM3C Assay for Interleukin-8 (IL8) Biomarker Activity (AID 2283042); settings: primary human coronary artery smooth muscle cells; actives raise or lower the signal;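 note: IL-8 protein level quantified by ELISA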
[4] = read-out: Human Leukocyte Antigen - DR isotype (HLADR), HLA-DRA (gene 3122); assay: BSK_CASM3C_HLADR: BioMAP Diversity Plus: CASM3C Assay for Human Leukocyte Antigen - DR isotype (HLADR) Biomarker Activity (AID 2283043); settings: primary human coronary artery smooth muscle cells; actives raise or lower the signal;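 note: cell-surface HLA-DR protein level quantified by ELISA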
[5] = read-out: Macrophage colony-stimulating factor (MCSF), CSF1 (gene 1435); assay: BSK_CASM3C_MCSF: BioMAP Diversity Plus: CASM3C Assay for Macrophage colony-stimulating factor (MCSF) Biomarker Activity (AID 2283044); settings: primary human coronary artery smooth muscle cells; actives raise or lower the signal;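 note: M-CSF protein amount quantified by ELISA after 24 h exposure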
[6] = read-out: Low-density lipoprotein receptor (LDLR), LDLR (gene 3949); assay: BSK_CASM3C_LDLR: BioMAP Diversity Plus: CASM3C Assay for Low-density lipoprotein receptor (LDLR) Biomarker Activity (AID 2283045); settings: primary human coronary artery smooth muscle cells; actives raise or lower the signal;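 note: LDLR protein level on the cell surface quantified by ELISA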
[7] = read-out: Monocyte Chemoattractant Protein-1 (MCP1), CCL2 (gene 6347); assay: BSK_CASM3C_MCP1: BioMAP Diversity Plus: CASM3C Assay for Monocyte Chemoattractant Protein-1 (MCP1) Biomarker Activity (AID 2283046); settings: primary human coronary artery smooth muscle cells; actives raise or lower the signal;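 note: MCP-1 level quantified by ELISA 24 h after dosing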
[8] = BSK_CASM3C_Proliferation: Cell Proliferation Assessment in the BioMAP Diversity Plus: CASM3C Assay (AID 2283047); settings: primary human coronary artery smooth muscle cells;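 note: sulforhodamine B total protein stain as relative cell number at 560 nm; sub-confluent cells exposed 48 h before staining; fitted both ways against DMSO so gain or loss of cell number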
[9] = read-out: Monokine induced gamma interferon (MIG), CXCL9 (gene 4283); assay: BSK_CASM3C_MIG: BioMAP Diversity Plus: CASM3C Assay for Monokine induced gamma interferon (MIG) Biomarker Activity (AID 2283048); settings: primary human coronary artery smooth muscle cells; actives raise or lower the signal;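 note: MIG protein level measured by ELISA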
[10] = read-out: serum amyloid A (SAA), SAA1 (gene 6288); assay: BSK_CASM3C_SAA: BioMAP Diversity Plus: CASM3C Assay for serum amyloid A (SAA) Biomarker Activity (AID 2283049); settings: primary human coronary artery smooth muscle cells; actives raise or lower the signal;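 note: SAA protein level quantified by ELISA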
[11] = BSK_CASM3C_SRB: Viability Assessment in the BioMAP Diversity Plus: CASM3C Assay (AID 2283050); settings: primary human coronary artery smooth muscle cells;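 note: total protein by SRB staining as cytotoxicity measure in parallel cultures; cells exposed to compound for 24 h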
[12] = read-out: Thrombomodulin, THBD (gene 7056); assay: BSK_CASM3C_Thrombomodulin: BioMAP Diversity Plus: CASM3C Assay for Thrombomodulin Biomarker Activity (AID 2283051); settings: primary human coronary artery smooth muscle cells; actives raise or lower the signal;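 note: thrombomodulin protein level measured by ELISA 24 h after dosing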
[13] = read-out: Tissue Factor, F3 (gene 2152); assay: BSK_CASM3C_TissueFactor: BioMAP Diversity Plus: CASM3C Assay for Tissue Factor Biomarker Activity (AID 2283052); settings: primary human coronary artery smooth muscle cells; actives raise or lower the signal;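 note: cell surface tissue factor protein level read by ELISA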
[14] = read-out: Interferon-gamma inducible Protein 10 (IP10), CXCL10 (gene 3627); assay: BSK_hDFCGF_IP10: BioMAP Diversity Plus: hDFCGF Assay for Interferon-gamma inducible Protein 10 (IP10) Biomarker Activity (AID 2283053); settings: primary human foreskin fibroblasts; actives raise or lower the signal
In short: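 ELISA read-out of IP-10 (CXCL10) from primary human skin fibroblasts, 24 h after compound addition. Gain or loss of signal versus DMSO baseline, bidirectional curve fitting.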

[15] = read-out: Urokinase-type plasminogen activator receptor (uPAR), PLAUR (gene 5329); assay: BSK_CASM3C_uPAR: BioMAP Diversity Plus: CASM3C Assay for Urokinase-type plasminogen activator receptor (uPAR) Biomarker Activity (AID 2283054); settings: primary human coronary artery smooth muscle cells; actives raise or lower the signal;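 note: cell-surface uPAR protein level quantified by ELISA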
[16] = read-out: Vascular cell adhesion molecule 1 (VCAM1), VCAM1 (gene 7412); assay: BSK_CASM3C_VCAM1: BioMAP Diversity Plus: CASM3C Assay for Vascular cell adhesion molecule 1 (VCAM1) Biomarker Activity (AID 2283055); settings: primary human coronary artery smooth muscle cells; actives raise or lower the signal;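 note: VCAM-1 protein level quantified by ELISA on the cells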
[17] = read-out: Collagen III, COL3A1 (gene 1281); assay: BSK_hDFCGF_CollagenIII: BioMAP Diversity Plus: hDFCGF Assay for Collagen III Biomarker Activity (AID 2283056); settings: primary human foreskin fibroblasts; actives raise or lower the signal
In short: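 Cells: human foreskin fibroblasts, primary. Dosing followed by 24 h incubation, then ELISA for collagen III. Both increases and decreases scored relative to DMSO.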

[18] = read-out: Epidermal growth factor receptor (EGFR), EGFR (gene 1956); assay: BSK_hDFCGF_EGFR: BioMAP Diversity Plus: hDFCGF Assay for Epidermal growth factor receptor (EGFR) Biomarker Activity (AID 2283057); settings: primary human foreskin fibroblasts; actives raise or lower the signal
In short: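 ELISA readout of EGFR on human dermal fibroblasts (primary foreskin cells), 24 h post-dosing; bidirectional curve fit vs DMSO baseline, gain or loss of signal scored.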

[19] = read-out: Interleukin-8 (IL8), CXCL8 (gene 3576); assay: BSK_hDFCGF_IL8: BioMAP Diversity Plus: hDFCGF Assay for Interleukin-8 (IL8) Biomarker Activity (AID 2283058); settings: primary human foreskin fibroblasts; actives raise or lower the signal
In short: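 IL-8 levels from compound-treated primary human fibroblasts were read by ELISA at 24 h, with DMSO serving as baseline for bidirectional fitting.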

[20] = BSK_hDFCGF_Proliferation: Cell Proliferation Assessment in the BioMAP Diversity Plus: hDFCGF Assay (AID 2283059); settings: primary human foreskin fibroblasts;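 note: curves fitted for both rise and fall of signal versus DMSO baseline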
In short: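 This proliferation readout used SRB total-protein staining of human foreskin fibroblasts […], normalized to DMSO with bidirectional curve fitting.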

Measured: AC50

O=S(=O)(O)c1ccc(N=Nc2c(O)ccc3cc(S(=O)(=O)O)ccc23)cc1
inactive: [1] | [2] | [3] | [4] | [5] | [6] | [7] | [8] | [9] | [10] | [11] | [12] | [13] | [14] | [15] | [16] | [17] | [18] | [19] | [20]

Cc1nccn1-c1ccc(Sc2cccc(C3(C(N)=O)CCOCC3)c2)cc1
inactive: [3] | [5] | [6] | [7] | [10] | [11] | [12] | [13] | [15] | [17] | [18] | [19]
active: [1] 5.2 µM | [2] 4.43 µM | [4] 15.7 µM | [8] 20 µM | [9] 16.4 µM | [14] 10.2 µM | [16] 14.9 µM | [20] 4.15 µM

CCCCCCCCCC
inactive: [1] | [2] | [3] | [4] | [5] | [6] | [7] | [8] | [9] | [10] | [11] | [12] | [13] | [14] | [15] | [16] | [17] | [18] | [19] | [20]

— PubChem BioAssay (EPA / NIEHS)
